From PubChem BioAssay AID2289 (National Center for Advancing Translational Sciences (NCATS), 2010)
Values joined by “and” are separate entries in the source; they are usually repeats but may differ in a detail not shown here. Equal values may be shown once. Screen size: about 340,000 compounds; about 3,300 (0.97%) were called active. About 9% were inconclusive and are not listed. The call rests on the fitted dose curve; in most records, active means well fitted inhibition curve with a large enough effect; inconclusive means small, poorly fitted or top-dose-only effect, or effect the other way; inactive means flat fitted curve, though single readings scatter. Some of the results follow.

Experiment: qHTS Assay for Modulators of miRNAs and/or Inhibitors of miR-21; further: nearly all actives have a fitted effect of over 55% in size
Conditions: HeLa miR-21-FLuc reporter, luciferase luminescence, 48 h; actives lower the signal
Source text: MLSCN Grant: 1 R21 NS059478-01 Assay Provider: Qihong Huang, The Wistar Institute NCGC Assay Overview: MicroRNAs (miRNAs) are endogenously encoded small (~20-25 nucleotides), nonprotein-coding RNAs that are involved in post-transcriptional repression of target messenger RNAs (mRNAs) (Le and Hannon, 2004). Estimated to be involved in the regulation of 30% of all protein-coding mRNAs (Filipowicz et al., 2008), miRNAs play a significant role in many biological processes including cellular differentiation and tissue development (Ghildiyal and Zamore, 2009).
NCGC Assay Protocol Summary: Reagents: HeLa cells stably expressing firefly luciferase (FLuc) under the control of a CMV promoter (upstream) and a miR-21 binding sequence directly downstream of the gene. These cells endogenously express miR-21. Control compounds used were compound C3 (provided by collaborator), N6-phenyladenosine (MP Biomedicals, 0215379625), and DMSO. Assay Summary: 6uL of HeLa miR-21-FLuc cells in assay buffer (DMEM, Invitrogen #21063-029; 10% FBS, HyClone #SH30071.03) were dispensed at 2000cells/well (3.3 x 10^5 cells/mL) into Greiner solid-white TC-treated 1536-well plates using a Multidrop Combi (Thermo Fisher Scientific). Plates were incubated for one hour at 37 degree Celsius, 95% humidity, 5% CO2. These assay plates were then treated with 23nL of compound or DMSO using a Kalypsys pin tool, which allows for delivery of a 24-point titration of each compound to the assay plate, with a final compound concentration ranging from approximately 40uM to 5pM. Assay plates were then incubated for 48 hours. After incubation, plates were allowed to come to RT for one hour prior to delivery of 3uL of 3X luciferase detection reagent. After a 15 minute incubation to allow for cell lysis, luciferase activity was measured using a ViewLux CCD imager (PerkinElmer), with an average exposure time of 2-12 seconds. Keywords: NIH Roadmap, MLPCN, MLSMR, qHTS, miR-21, microRNA, firefly luciferase, FLuc.
Potency means the concentration at half of the fitted maximal effect.

Potency, active:
O=C(O)c1cnn(-c2nc(-c3ccc(F)cc3)cs2)c1C(F)(F)F 14.7 µM, CCN=C1S/C(=C\c2sccc2C)C(=O)N1CC 16.5 µM, Cc1cc(C(=O)COC(=O)c2ccco2)c(C)n1Cc1ccco1 4.65 µM, O=C(Nc1ccc(Cl)cc1)OCc1ccccn1 5.85 µM, Fc1ccc2nc(Nc3nc4cc5c(cc4s3)OCO5)sc2c1 1.65 µM, Nc1cc(N)nc(SCCOc2ccccc2F)n1 14.7 µM, CCN(CC)S(=O)(=O)c1nnc(NC(=O)COc2ccc(Cl)cc2)s1 0.521 µM, CC(O)c1ccc(OCCN(C)c2ccccn2)cc1 (stereo not drawn) 16.5 µM, Cc1ccccc1NC(=O)c1ccc2c(c1)N(C)CCS2 3.69 µM, S=C(N/N=C/c1ccc(Cl)cc1)N1CCOCC1 9.27 µM, COc1n[nH]c(C(=O)Nc2nc3ccccc3s2)c1[N+](=O)[O-] 6.56 µM, Cc1cc(C)cc(Nc2ccc(C(=O)O)cc2N)c1 18.5 µM, COc1nc(Nc2cccc(C(F)(F)F)c2)nc(OC)n1 14.7 µM, COc1ccc(-c2nc3ccc(NS(C)(=O)=O)cc3o2)cc1 1.17 µM, O=C(Nc1cccc(Cl)c1)OCc1ccccn1 6.56 µM, Cc1ccc(NC(=O)OCc2cccs2)cc1 1.31 µM, O=C(NNc1nc2cc3c(cc2s1)OCO3)c1ccccc1 13.1 µM, COc1ccccc1Oc1ncnc2c1cnn2-c1ccccc1 5.85 µM, CSc1ncccc1C(=O)OCC(=O)c1cc(C)n(CC2CCCO2)c1C (stereo not drawn) 0.464 µM, Cc1ccsc1C(=O)Nc1ccc(OCc2ccccc2)cc1 1.65 µM, COc1cc(OC)c(NC(=O)CCCn2nc(C)c3sc4ccccc4c3c2=O)cc1Cl 11.7 µM, Cc1nc2cc(Cl)c(Cl)cc2nc1C 16.5 µM, C=CCOc1c(Br)cc(/C=N/Nc2ccc(C(=O)O)cc2)cc1OCC 2.93 µM, CCN(CC)C(=O)c1sc2nc(-c3ccccc3)ccc2c1N 1.47 µM, COc1ncccc1-c1nnn(-c2ccc(C)cc2)n1 1.47 µM, Clc1ccc(COc2ccccc2-c2ccnc3ncnn23)cc1 13.1 µM, CC(C)c1ccc(NC(=O)Cn2ncc3ccccc32)cc1 7.36 µM, CCC(=O)NC(=S)Nc1ccc(-c2nc3ccc(C)cc3s2)cc1 8.26 µM, Cc1ccc(Oc2ncnc3sccc23)cc1 14.7 µM, O=C(O)c1cc(N/N=C/c2cccnc2)ccc1Cl 14.7 µM, CCCCOC(=O)Nc1ccc2c(C)cc(=O)oc2c1 1.17 µM, O=C(Nc1ccn(-c2ccccc2)n1)c1ccccc1Br 13.1 µM, COc1ccc(NC(=S)N2CCc3ccccc32)cc1OC 16.5 µM, Cc1cc(=O)oc2cc(NC(=O)c3ccccc3OC(F)F)ccc12 8.26 µM, CS(=O)c1ccccc1-c1nc(-c2ccc(Cl)cc2)no1 (stereo not drawn) 6.56 µM, CCCCOC(=O)Oc1ccc2c(=O)c(Oc3cccc(C)c3)coc2c1 18.5 µM, Cc1cc(N2CCOCC2)nc(SCC(=O)c2ccccc2)n1 13.1 µM, Cc1ccc(NC(=O)CCOc2ccccc2)cc1 5.85 µM and 8.26 µM, CCOc1ccc(NC(=O)Cc2ccccc2)cc1 2.61 µM, COC(=O)Nc1ccc(OCc2ccccc2)cc1 5.21 µM, O=C(N/N=C/c1ccc(Br)s1)c1ccco1 14.7 µM, N/C(=N\OC(=O)Cc1ccccc1)c1ccccc1Cl 5.85 µM, CC(C)c1ccc(NC(=O)COc2ccccc2)cc1 7.36 µM, CCn1c(SCC(=O)O)nnc1-c1ccccc1OC 3.29 µM, c1csc(CSc2nnc3sc4ccccc4n23)c1 8.26 µM, COc1ccccc1Nc1ncc2c(n1)CCN(CC(C)C)C2 6.56 µM, COc1ccc(-c2cc(=Nc3ccc(C(=O)O)cc3)c3cc(C)ccc3o2)cc1 2.07 µM, O=C(Cn1cccc1C(=O)c1ccccc1)NCc1ccccc1Cl 11.7 µM, c1ccc(-c2cc(-c3ccccc3)[nH]n2)cc1 1.65 µM, COc1cccc(-c2ccc3c(N)c(C(=O)Nc4cc(F)ccc4F)sc3n2)c1 11.7 µM, Nc1nc2ccc(NC(=O)c3ccco3)cc2s1 7.36 µM, O=C1/C(=C/c2ccccc2)CCCc2ccccc21 7.36 µM, O=C1NC(=S)N/C1=C/c1cccc2ccccc12 14.7 µM, COc1ccc(-c2nnc3c4ccccc4c(C)nn23)cc1 8.26 µM, Nc1nnc(-c2ccc(Cl)cc2Cl)s1 8.26 µM, Nc1nnc(COc2ccc(Br)cc2Br)s1 5.21 µM, c1ccc2sc(-c3ccncc3)nc2c1 6.56 µM, Cc1c2ccccc2nc2c(F)c(NC(C)C)c(F)c(F)c12 16.5 µM, Cc1ccc(-n2nnc(-c3ccnc4ccccc34)n2)cc1 1.85 µM, COc1ccccc1C(=O)N/N=C/c1ccc2c(c1)OCO2 3.29 µM, COc1ccccc1N1CCN(C(=O)c2nc(-c3ccc(C)cc3)n3c2CCCCC3)CC1 1.47 µM, Cc1ccc(-n2nnc(-c3cccnc3Cl)n2)cc1 0.521 µM, Cc1ccc(Nc2nc(N)c([N+](=O)[O-])c(NCc3ccco3)n2)cc1 18.5 µM, COc1ccc(OCCSc2nc(N)cc(N)n2)cc1 3.29 µM, Brc1ccc(-c2ncc3ccccn23)cc1 7.36 µM, Cc1cc(=O)oc2cc(NC(=O)c3ccccc3Cl)ccc12 3.69 µM, CSc1nnc(-c2cc3c(s2)-c2ccccc2CC3)o1 1.17 µM, Cc1nc(-c2ccccc2)sc1-c1nnc(C2CC2)o1 4.65 µM, COCCNC(=O)c1cc2oc3ccccc3c2n1C 14.7 µM, CC1CN(C(=O)N2CCC(C(=O)NCc3cccs3)CC2)c2ccccc2O1 (stereo not drawn) 1.47 µM, COc1ccc(NC(=S)c2ccc(N(C)C)cc2)cc1 1.17 µM, O=C(Cc1c(Cl)cccc1Cl)OCc1ccccn1 18.5 µM, CN(C)c1ccc(/C=N/N=C/c2ccccc2O)cc1 2.61 µM, Cn1cccc1CC(=O)N/N=C/c1ccc(C(C)(C)C)cc1 10.4 µM, CCc1nonc1NC(=O)c1oc2cc(C)c(C)cc2c1C 5.85 µM, CC(OC(=O)CNC(=O)c1ccccc1F)C(=O)Nc1nc(-c2ccccc2)cs1 (stereo not drawn) 4.65 µM, Cn1c(CCN2CCCCCC2)nc2cc(NC(=O)Nc3ccccc3)ccc21 7.36 µM, COc1cc2c(cc1NC(=O)c1ccccc1F)CCCC2 7.36 µM, CCOC(=O)c1ccc2ncc(-c3ccccc3)nc2c1 1.85 µM, C=COC(=O)CSc1nc(-c2cccs2)ccc1C#N 0.927 µM, O=C(Nc1ncccc1Cl)c1cc2ccccc2o1 0.656 µM, Cc1ccc(OCC(=O)Nc2ccon2)c([N+](=O)[O-])c1 6.56 µM, Cc1ncc(CO)c(/C=N/N=C/c2ccccc2O)c1O 13.1 µM, N/C(Cc1cccs1)=N\OC(=O)COc1ccccc1Cl 14.7 µM, COc1ccc(NC(=S)Nc2cc(C)[nH]n2)cc1Cl 18.5 µM, Cc1ccc(Nc2cc(C)nc(-c3ccccc3)n2)cc1 7.36 µM, CCCCNC(=O)c1cc(-c2ccc(F)cc2)on1 3.29 µM, COC(=O)c1cc2c(ccn2-c2ccc(F)cc2)n1Cc1ccc(OC(C)=O)cc1 18.5 µM, COc1cccc2cc(-c3nnc(Nc4ccccc4C)s3)c(=O)oc12 0.736 µM, Cc1nn(CC(=O)Nc2ccccc2C(F)(F)F)c(=O)c2cccn12 16.5 µM, O=C(NC(=S)Nc1ccc2c(c1)OCCO2)c1cccc(Br)c1 3.69 µM, CCn1c2ccccc2c2nc3cc(C(=O)O)ccc3nc21 9.27 µM, CCc1cc(C(=O)NNC(=S)Nc2ccccc2C)cs1 2.07 µM, Clc1ccc2nc(N3CCN(c4ccccc4)CC3)sc2c1 0.464 µM, Nc1nc(CSC(=S)N2CCOCC2)nc(Nc2ccccc2)n1 3.69 µM, Cc1ccccc1-c1nnc(SCC(=O)N2CCCC2)o1 7.36 µM, CN(C)S(=O)(=O)c1cccc(NC(=O)COC(=O)c2cc3ccccc3oc2=O)c1 6.56 µM, O=C(O)CCc1ccc(S(=O)(=O)Nc2ccccc2C(=O)NCCc2ccccc2)cc1 6.56 µM, C/C(=N\Nc1cccc(C(=O)O)c1)c1ccc(Cl)s1 6.56 µM, COc1cc2c(cc1NC(=O)Cc1ccc(C)cc1)oc1ccccc12 9.27 µM, S=C(c1ccc(-c2ccccc2Cl)o1)N1CCCCC1 3.29 µM, Cc1ccc(Nc2nc(N)nc(CSc3nnc(C)s3)n2)cc1 7.36 µM, Cc1nn(-c2ccccc2)c(N)c1-c1ccccc1 6.56 µM, COc1ccc(C(=O)OCCc2ccc(O)cc2)cc1 6.56 µM, Cc1ccc2nc3sc(C(=O)NCc4ccco4)c(N)c3cc2c1 0.521 µM, C#CCNC(=O)/C=C/c1ccc(OC)cc1 13.1 µM, Cc1cc(C)c2c(N)c(C(=O)N/N=C/c3cccs3)sc2n1 1.47 µM, COc1cc(/C(C)=N/NC(=O)CSc2nncn2C)ccc1OCc1ccccc1Cl 10.4 µM
